Results from PubChem BioAssay (NCATS).
Records with an inconclusive call do not appear. Calls of active or inactive are those of the source. Calls come from the whole dose curve; as a rule, active = well fitted curve in the direction sought with a large enough effect; inconclusive = small, poorly fitted or top-dose-only effect, or another doubt; inactive = no such curve, though single readings can be large; an effect the other way counts as inactive or inconclusive.

Experiments:
[1] = target: Rap guanine nucleotide exchange factor 3 (Homo sapiens) (UniProt O95398); test: Confirmatory qHTS for agonist of cAMP-regulated guanine nucleotide exchange factor 3 (EPAC1) (AID 1645881);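 note: EPAC1 catalysed release of BODIPY-GDP from Rap1B seen as fluorescence loss; 100% = effect of cAMP agonist control; nearly all actives have a fitted effect of over 75% in size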
Sequence of Rap guanine nucleotide exchange factor 3 (Homo sapiens) (O95398 whole entry, looked up): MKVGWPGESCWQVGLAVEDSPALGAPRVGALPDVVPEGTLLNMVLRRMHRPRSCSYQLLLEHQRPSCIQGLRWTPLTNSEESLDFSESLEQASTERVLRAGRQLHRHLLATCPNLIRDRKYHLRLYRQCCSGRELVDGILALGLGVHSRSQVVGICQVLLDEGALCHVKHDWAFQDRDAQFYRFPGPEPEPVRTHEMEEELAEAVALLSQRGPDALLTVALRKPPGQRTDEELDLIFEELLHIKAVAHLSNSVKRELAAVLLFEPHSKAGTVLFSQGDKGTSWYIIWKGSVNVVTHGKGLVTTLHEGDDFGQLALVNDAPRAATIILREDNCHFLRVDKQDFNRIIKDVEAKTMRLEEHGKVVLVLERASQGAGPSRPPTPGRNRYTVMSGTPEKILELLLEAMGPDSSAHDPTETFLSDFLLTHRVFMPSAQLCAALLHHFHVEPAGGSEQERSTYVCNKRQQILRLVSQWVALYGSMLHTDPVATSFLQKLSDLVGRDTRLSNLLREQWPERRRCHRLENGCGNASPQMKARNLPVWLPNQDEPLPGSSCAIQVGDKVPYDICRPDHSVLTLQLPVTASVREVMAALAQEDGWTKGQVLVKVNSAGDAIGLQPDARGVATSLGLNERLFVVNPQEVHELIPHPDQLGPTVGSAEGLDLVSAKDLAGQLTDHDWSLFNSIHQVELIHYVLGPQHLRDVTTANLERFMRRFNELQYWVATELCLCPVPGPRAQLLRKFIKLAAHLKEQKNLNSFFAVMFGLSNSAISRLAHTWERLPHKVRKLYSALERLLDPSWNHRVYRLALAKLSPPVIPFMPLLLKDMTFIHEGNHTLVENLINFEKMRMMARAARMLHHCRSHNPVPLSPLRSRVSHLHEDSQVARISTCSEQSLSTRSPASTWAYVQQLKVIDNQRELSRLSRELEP

[2] = target: Rap guanine nucleotide exchange factor 4 (Homo sapiens) (UniProt Q8WZA2); test: Confirmatory qHTS for agonist of cAMP-regulated guanine nucleotide exchange factor 4 (EPAC2) (AID 1645884);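 note: nucleotide exchange releases bodipy-GDP from Rap1 and this lowers its fluorescence; % is set by controls: 0 for no effect and ±100 for the full control effect; nearly all actives have a fitted effect of over 65% in size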
Sequence of Rap guanine nucleotide exchange factor 4 (Homo sapiens) (Q8WZA2 whole entry, looked up): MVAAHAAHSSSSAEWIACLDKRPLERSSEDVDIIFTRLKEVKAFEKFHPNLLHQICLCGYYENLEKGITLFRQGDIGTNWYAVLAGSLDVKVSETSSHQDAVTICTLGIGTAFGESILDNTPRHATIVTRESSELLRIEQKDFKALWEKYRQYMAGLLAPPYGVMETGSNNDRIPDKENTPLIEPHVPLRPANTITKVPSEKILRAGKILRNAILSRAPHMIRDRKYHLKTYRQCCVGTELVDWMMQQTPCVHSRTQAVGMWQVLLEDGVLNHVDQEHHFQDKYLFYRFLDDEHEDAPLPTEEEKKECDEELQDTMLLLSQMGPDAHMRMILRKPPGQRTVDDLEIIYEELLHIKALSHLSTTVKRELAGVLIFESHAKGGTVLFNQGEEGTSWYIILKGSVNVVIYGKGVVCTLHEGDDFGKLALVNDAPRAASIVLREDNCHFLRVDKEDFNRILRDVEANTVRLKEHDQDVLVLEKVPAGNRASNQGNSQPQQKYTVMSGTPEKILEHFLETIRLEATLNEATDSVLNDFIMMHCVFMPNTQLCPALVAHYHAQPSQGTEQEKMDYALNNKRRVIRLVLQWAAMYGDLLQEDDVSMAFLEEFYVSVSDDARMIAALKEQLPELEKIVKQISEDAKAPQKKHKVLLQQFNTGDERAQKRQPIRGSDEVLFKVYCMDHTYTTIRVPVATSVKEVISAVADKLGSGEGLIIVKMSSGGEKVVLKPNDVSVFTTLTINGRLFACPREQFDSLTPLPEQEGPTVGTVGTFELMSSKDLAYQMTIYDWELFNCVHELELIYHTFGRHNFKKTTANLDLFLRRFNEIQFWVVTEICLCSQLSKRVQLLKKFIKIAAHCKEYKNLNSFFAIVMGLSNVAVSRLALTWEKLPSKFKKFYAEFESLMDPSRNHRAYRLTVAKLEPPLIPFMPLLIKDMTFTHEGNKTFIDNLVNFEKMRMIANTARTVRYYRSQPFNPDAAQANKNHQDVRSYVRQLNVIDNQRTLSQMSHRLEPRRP

[3] = target: Rap guanine nucleotide exchange factor 4 (Homo sapiens) (UniProt Q8WZA2); test: Confirmatory qHTS for antagonist of cAMP-regulated guanine nucleotide exchange factor 4 (EPAC2) (AID 1645885); note: nearly all actives have a fitted effect of over 25% in size; note: potency is the fitted concentration of half-maximal effect; for activity change, negative = inhibition: % is set by controls: 0 for no effect and ±100 for the full control effect
[4] = target: Rap guanine nucleotide exchange factor 3 (Homo sapiens) (UniProt O95398); test: Counterscreen qHTS for antagonist of cAMP-regulated guanine nucleotide exchange factor 3 (EPAC1) (AID 1645888);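 note: fluorescence loss as bound BODIPY-GDP is released from Rap1B; % of control where 0% means no effect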
In short: (§1)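 Rap1B-BODIPY-GDP 250 nM + GDP 50 uM; cpds 7-pt, final 9.74 nM–152 uM (activator mode) or from 7.32 nM upwards (inhibitor mode); RT; FI 480/540 nm at 5 and 30 min, then ± cAMP, reread.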

[5] = target: Rap guanine nucleotide exchange factor 3 (Homo sapiens) (UniProt O95398); test: Counterscreen qHTS for agonist of cAMP-regulated guanine nucleotide exchange factor 3 (EPAC1) (AID 1645889); note: nearly all actives have a fitted effect of over 40% in size; note: potency is the fitted concentration of half-maximal effect; for activation: % of control where 0% means no effect
In short: as §1

CCc1cc(-c2n[nH]c(C)c2-c2nc(C)cs2)c(O)cc1OC
inactive: Potency [1] | activation [2] 5.22% [at 17.1 µM, percent relative to cAMP agonist control] | Potency [3] | activity change, negative = inhibition [4] -17% [at 30.8 µM] | activation [5] 34.8% [at 30.8 µM]

CCOc1cc(/C=C2/SC(=S)N(CC(=O)O)C2=O)ccc1OC(=O)c1cccs1
inactive: Potency [1] | Potency [2] | Potency [3] | Potency [4] | Potency [5]

O=C1C=C(NCc2ccccc2)c2ccccc2C1=O
active: Potency [3] 15.1 µM
inactive: Potency [1] | Potency [2] | Potency [4] | Potency [5]

CC1(Cc2cc(Cl)ccc2C(F)(F)F)C(=O)Nc2cc(F)ccc21 (stereo not given)
inactive: Potency [1] | activation [2] 5.2% [at 17.1 µM, percent relative to cAMP agonist control] | Potency [3] | activity change, negative = inhibition [4] -15.8% [at 30.8 µM] | activation [5] 12.6% [at 30.8 µM]

CCOc1cc(/C=C/C(=O)OCC(=O)NCc2ccco2)cc(Cl)c1OC
inactive: Potency [1] | Potency [2] | Potency [3] | Potency [4] | Potency [5]

CC1CCCN(c2nc3ccccc3nc2C(C#N)S(=O)(=O)c2ccccc2)C1 (stereo not given)
active: Potency [5] 22.4 µM
inactive: Potency [1] | Potency [2] | Potency [3] | Potency [4]

O=C(CSc1nc(-c2cccs2)nc2cc(=O)[nH]n12)Nc1cccc(C(F)(F)F)c1
inactive: Potency [1] | Potency [2] | outcome [3] inactive [at 12.7 µM] | Potency [4] | Potency [5]

Cc1ccc2oc(=O)n(CCOc3ccccc3C)c2c1
inactive: Potency [1] | activation [2] 11.2% [at 17.1 µM, percent relative to cAMP agonist control] | Potency [3] | activity change, negative = inhibition [4] -6.86% [at 30.8 µM] | activation [5] 15.6% [at 30.8 µM]

COc1ccc(C(=O)Nc2ccccc2-c2nnn(CC(N)=O)n2)cc1
inactive: Potency [1] | Potency [2] | Potency [3] | Potency [4] | Potency [5]

C=CCc1ccccc1OCCSc1nc(-c2ccc(C(C)(C)C)cc2)nc2cc(=O)[nH]n12
inactive: Potency [1] | Potency [2] | Potency [3] | Potency [4] | Potency [5]

Cc1cc2oc(=O)c(CC(=O)O)c(C)c2c2occ(-c3ccccc3)c12
inactive: Potency [1] | Potency [2] | Potency [3] | Potency [4] | Potency [5]

O=C(NCC(c1ccco1)N1CCCC1)c1ccccc1Sc1ccc(C(F)(F)F)cc1[N+](=O)[O-] (stereo not given)
inactive: Potency [1] | Potency [2] | Potency [3] | Potency [4] | Potency [5]

CC(C)(C)NC(=O)C(c1ccc(C#N)cc1)n1c(=O)c(-c2ccco2)nc2ccccc21 (stereo not given)
inactive: Potency [1] | Potency [2] | Potency [3] | Potency [4] | Potency [5]

COc1ccc(N(CC(=O)NC2CCCCCCC2)S(=O)(=O)c2c(C)nn(C)c2C)cc1
inactive: Potency [1] | Potency [2] | Potency [3] | Potency [4] | Potency [5]

Cc1c(C(=O)OCC(C)C)[nH]c2c1C(=O)CC(c1ccco1)C2 (stereo not given)
inactive: Potency [1] | Potency [2] | Potency [3] | Potency [4] | Potency [5]

O=C(O)CN1C(=O)/C(=C\c2cc([N+](=O)[O-])ccc2OCc2ccccc2Cl)SC1=S
inactive: Potency [1] | activation [2] 2.47% [at 17.1 µM, percent relative to cAMP agonist control] | Potency [3] | activity change, negative = inhibition [4] -20.4% [at 30.8 µM] | activation [5] 29.5% [at 30.8 µM]

COC(=O)C1=CN(Cc2ccc(OC)c(OC)c2)C=C(C(=O)OC)C1c1ccccc1F
active: Potency [3] 23.9 µM
inactive: Potency [1] | Potency [2] | Potency [4] | Potency [5]

COc1cc(Cl)cc(/C=N\NC(=O)c2ccc3c(c2)OCO3)c1O
inactive: Potency [1] | Potency [2] | Potency [3] | Potency [4] | Potency [5]

O=C(CCN1C(=O)S/C(=C\c2ccc(Cl)cc2)C1=O)Nc1ccc(C(=O)O)cc1
inactive: Potency [1] | Potency [2] | Potency [3] | Potency [4] | Potency [5]

N#Cc1c(-c2ccc(F)cc2)cc(-c2ccccc2)nc1SCC(=O)NCC(=O)O
inactive: Potency [1] | Potency [2] | outcome [3] inactive [at 12.7 µM] | Potency [4] | Potency [5]

Cc1ccccc1Cn1nnc2c(=O)[nH]c(C3CCCN(C(=O)c4ccc(C(C)(C)C)cc4)C3)nc21 (stereo not given)
inactive: Potency [1] | Potency [2] | Potency [3] | Potency [4] | Potency [5]

CC1=C(C(=O)OC2CCCCCC2)C(c2c(Cl)cccc2Cl)CC(=O)N1 (stereo not given)
inactive: Potency [1] | Potency [2] | Potency [3] | Potency [4] | Potency [5]

Cc1cc2ccccc2n1CCNC(=O)C1CCCCC1
inactive: Potency [1] | Potency [2] | Potency [4] | Potency [5]
active: Potency [3] 95.3 µM

O=C(O)C(Cc1c[nH]c2ccccc12)NS(=O)(=O)c1ccc2ccccc2c1 (stereo not given)
inactive: Potency [1] | Potency [2] | Potency [3] | Potency [4] | Potency [5]

CC1CCC(NC(=O)Cn2c3c(c(-c4ccccc4Cl)cc2=O)CCC3)CC1 (stereo not given)
inactive: Potency [1] | activation [2] 13.3% [at 17.1 µM, percent relative to cAMP agonist control] | Potency [3] | activity change, negative = inhibition [4] -11.4% [at 30.8 µM] | activation [5] 6.93% [at 30.8 µM]

COc1cc(-c2cc(OC)c3c(C)oc(C)c3c(=O)c2)ccc1OC(=O)c1ccc(C)cc1
inactive: Potency [1] | Potency [2] | Potency [3] | Potency [4] | Potency [5]

CC1(Cc2ccc(OC(F)(F)F)cc2)C(=O)Nc2ccc(OC(F)(F)F)cc21 (stereo not given)
inactive: Potency [1] | activation [2] -11.8% [at 17.1 µM, percent relative to cAMP agonist control] | Potency [3] | activity change, negative = inhibition [4] -17.3% [at 30.8 µM] | activation [5] 35.9% [at 30.8 µM]

CN(CC(=O)Nc1cccc(F)c1)C(=O)c1cccc(-n2cccc2)c1
inactive: Potency [1] | activation [2] 6.22% [at 17.1 µM, percent relative to cAMP agonist control] | Potency [3] | activity change, negative = inhibition [4] -8.31% [at 30.8 µM] | activation [5] 14.1% [at 30.8 µM]

CC(C)c1ccc(S(=O)(=O)Nc2ccc3c(c2)OCO3)cc1
inactive: Potency [1] | Potency [2] | Potency [3] | Potency [4] | Potency [5]

CCCC(=O)Oc1c(S(=O)(=O)c2ccc(C)cc2)c(C)nn1C(C)(C)C
inactive: Potency [1] | activation [2] 12.6% [at 17.1 µM, percent relative to cAMP agonist control] | Potency [3] | activity change, negative = inhibition [4] -10.7% [at 30.8 µM] | activation [5] 5.13% [at 30.8 µM]

Cc1ccc2nc(-c3ccccc3)c(Cc3cccc(F)c3)n2c1
inactive: Potency [1] | Potency [2] | Potency [4] | Potency [5]
active: Potency [3] 0.426 µM

O=C(COC(=O)c1ccc([N+](=O)[O-])s1)NCc1ccccc1
inactive: Potency [1] | Potency [2] | Potency [3] | Potency [4] | Potency [5]

O=C(Nc1cccc([N+](=O)[O-])c1)c1ccc2c(c1)C(=O)N(c1ccccn1)C2=O
inactive: Potency [1] | activation [2] 10.8% [at 17.1 µM, percent relative to cAMP agonist control] | Potency [3] | activity change, negative = inhibition [4] -7.46% [at 30.8 µM] | activation [5] 12.1% [at 30.8 µM]

CC1=NN(c2ccc(Br)cc2)C(=O)/C1=C/c1cccs1
inactive: Potency [1] | activation [2] 4.12% [at 17.1 µM, percent relative to cAMP agonist control] | Potency [3] | activity change, negative = inhibition [4] 29.1% [at 30.8 µM]
active: Potency [5] 14.1 µM

O=C(NCC(c1ccco1)N1CCCCC1)c1cccc(NS(=O)(=O)c2ccc(Br)cc2)c1 (stereo not given)
inactive: Potency [1] | activation [2] -6.31% [at 17.1 µM, percent relative to cAMP agonist control] | Potency [3] | activity change, negative = inhibition [4] -11.8% [at 30.8 µM] | activation [5] 29.4% [at 30.8 µM]

O=C(O)C1CC(c2ccc(F)cc2)=NO1 (stereo not given)
inactive: Potency [1] | activation [2] -14.9% [at 17.1 µM, percent relative to cAMP agonist control] | Potency [3] | activity change, negative = inhibition [4] -15.4% [at 30.8 µM] | activation [5] 21.8% [at 30.8 µM]

O=c1[nH]n2c(=O)c3c([nH]c2c1N=Nc1cccc(Cl)c1)CCCC3
inactive: Potency [1] | activation [2] -16.2% [at 17.1 µM, percent relative to cAMP agonist control] | Potency [3] | activity change, negative = inhibition [4] -25.4% [at 30.8 µM] | activation [5] -2.93% [at 30.8 µM]

Cc1csc(NC(=O)CSCC(=O)O)c1-c1nc2ccccc2s1
inactive: Potency [1] | Potency [2] | Potency [3] | Potency [4] | Potency [5]

Cc1ccn2cc(-c3cccc(NC(=O)c4cccs4)c3)nc2c1
inactive: Potency [1] | Potency [2] | Potency [3] | Potency [4] | Potency [5]

O=C(Nc1ccc(NC(=O)c2ccco2)c(Cl)c1)c1ccc2c(c1)OCCO2
inactive: Potency [1] | Potency [2] | Potency [3] | Potency [4] | Potency [5]

Cc1ccc(C)c(CSC2=NC(C)(C)Nc3ccccc32)c1
inactive: Potency [1] | Potency [2] | outcome [3] inactive [at 12.7 µM] | Potency [4] | Potency [5]

CCCCN1C(=O)C(NC(=O)c2ccc(C(C)(C)C)cc2)(C(F)(F)F)C(C(=O)OC)=C1C (stereo not given)
inactive: Potency [1] | Potency [2] | Potency [3] | Potency [4] | Potency [5]

CC(C)(C)c1ccc(C(=O)NCC2CCCN2S(=O)(=O)c2ccccc2)cc1 (stereo not given)
inactive: Potency [1] | Potency [2] | Potency [3] | Potency [4] | Potency [5]

O=C(O)/C(=C\c1ccc(-c2ccc(F)cc2)o1)c1ccccc1
inactive: Potency [1] | Potency [2] | Potency [3] | Potency [4] | Potency [5]

CC(C)c1ccc(C2=CC(c3cccc(Cl)c3)n3ncnc3N2)cc1 (stereo not given)
inactive: Potency [1] | Potency [2] | outcome [3] inactive [at 12.7 µM] | Potency [4] | Potency [5]
